Measured values from the supplement of paper PMC10849652.
The full data set covers some 7,900 targets. This sample favours those with a hit. About 0.6% of all pairs of compound and target were hits.

How the values were obtained:
Test in all cases: log2 fold change, soluble protein after heating vs DMSO (PISA); higher = thermal stabilisation; K562 cells, 10 uM, 30 min; active = over 0.2 and 3.5 SD of the protein, either way, in both replicates (recomputed)
[1] = compound: COC1=CC=C(C=C1)CN2C=CC3=C2C=C(C=C3)C(=O)NO
Summary of the method: (§1)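 Aliquots of K562 cells (2×10^6 cells/mL) treated with 10 μM compound for 30 min were heated for 3 min over 48°C-58°C. After pooling and extraction in PBS with 0.5% NP-40 at 4°C, soluble protein from a 21,000xg, 90 min spin was quantified by TMTpro 16plex LC-MS/MS with channel sums equalised. Thermal stability is expressed against control samples, from duplicates, as a log2 fold change.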

[2] = compound: CON(C)C(=O)N1N=C(c2cc(F)ccc2F)S[C@@]1(CCCN)c1ccccc1 [filanesib]
Summary of the method: as §1

[3] = compound: CO[C@H]1C[C@@H]2CC[C@@H](C)[C@@](O)(O2)C(=O)C(=O)N2CCCC[C@H]2C(=O)O[C@H]([C@H](C)C[C@@H]2CC[C@H](n3cnnn3)[C@H](OC)C2)CC(=O)[C@H](C)/C=C(\C)[C@@H](O)[C@@H](OC)C(=O)[C@H](C)C[C@H](C)/C=C/C=C/C=C/1C [zotarolimus]
Summary of the method: as §1

[4] = compound: COc1cc(C(=O)O)ccc1NC(=O)[C@@H]1N[C@@H](CC(C)(C)C)[C@](C#N)(c2ccc(Cl)cc2F)[C@H]1c1cccc(Cl)c1F [idasanutlin]
Summary of the method: as §1

[5] = compound: COc1cc(Nc2ncc3c(n2)-c2ccc(Cl)cc2C(c2c(F)cccc2OC)=NC3)ccc1C(=O)O [alisertib]
Summary of the method: as §1

[6] = compound: COc1cc2nc(-c3cc(F)ccc3O)nc(N[C@@H]3CNC[C@H]3C(C)(C)O)c2cc1OC
Summary of the method: as §1

[7] = compound: COc1cc2ncnc(Nc3ccc(F)c(Cl)c3)c2cc1OCCCN1CCOCC1 [gefitinib]
Summary of the method: as §1

[8] = compound: COc1cccc2cc(-c3nc([C@H]4CC[C@H](C(=O)O)CC4)n4ncnc(N)c34)[nH]c12
Summary of the method: as §1

[9] = compound: CS(=O)(=O)CCNCc1ccc(-c2ccc3ncnc(Nc4ccc(OCc5cccc(F)c5)c(Cl)c4)c3c2)o1 [lapatinib]
Summary of the method: as §1

[10] = compound: CS(=O)(=O)N1CCN(Cc2cc3nc(-c4cccc5[nH]ncc45)nc(N4CCOCC4)c3s2)CC1 [pictilisib]
Summary of the method: as §1

[11] = compound: CS(=O)(=O)c1ccc(-c2cnc(N)c(C(=O)Nc3ccccc3)n2)cc1
Summary of the method: as §1

[12] = compound: C[C@@H](Oc1cc(-c2cnn(C3CCNCC3)c2)cnc1N)c1c(Cl)ccc(F)c1Cl [crizotinib]
Summary of the method: as §1

[13] = compound: C[C@@H]1COCCN1C2=NC(=NC(=C2)C3(CC3)S(=O)(=O)C)C4=C5C=CNC5=CC=C4
Summary of the method: as §1

[14] = compound: C[C@H](C1=CC=C(C=C1)C(=O)NC2=C3C=CNC3=NC=C2)N
Summary of the method: as §1

[15] = compound: C[C@H](Nc1ncnc2nc[nH]c12)c1cc2cccc(Cl)c2c(=O)n1-c1ccccc1 [duvelisib]
Summary of the method: as §1

[16] = compound: Cc1cc(Nc2cc(CN3CCOCC3)c3nc(C)c(Cc4ccc(Cl)cc4F)n3n2)n[nH]1 [gandotinib]
Summary of the method: as §1

[17] = compound: Cc1cc(Nc2cc(N3CCN(C)CC3)nc(Sc3ccc(NC(=O)C4CC4)cc3)n2)n[nH]1 [tozasertib]
Summary of the method: as §1

[18] = compound: Cc1cc(SCc2sc(-c3ccc(C(F)(F)F)cc3)nc2C)ccc1OCC(=O)O
Summary of the method: as §1

[19] = compound: Cc1ccc(-n2nc(C(C)(C)C)cc2NC(=O)Nc2ccc(OCCN3CCOCC3)c3ccccc23)cc1 [doramapimod]
Summary of the method: as §1

[20] = compound: Cc1ccc(C(=O)N(CCCN)[C@@H](c2nc3cc(Cl)ccc3c(=O)n2Cc2ccccc2)C(C)C)cc1 [ispinesib]
Summary of the method: as §1

Measured: log2 fold change

TARBP1 (UniProt Q13395)
inactive: [1] -0.036 | [2] -0.077 | [3] 0.105 | [4] -0.027 | [5] 0.096 | [6] 0.049 | [7] -0.026 | [8] -0.019 | [9] -0.015 | [10] -0.078 | [11] 0.076 | [12] 0.016 | [13] 0.028 | [14] -0.074 | [15] -0.046 | [16] -0.075 | [17] -0.018 | [18] 0.038 | [19] -0.004 | [20] 0.026

SLIRP (UniProt Q9GZT3)
active: [2] -0.429 | [6] -0.648
inactive: [1] 0.088 | [3] -0.054 | [4] 0.041 | [5] -0.08 | [7] 0.041 | [8] 0.023 | [9] -0.042 | [10] -0.15 | [11] -0.046 | [12] -0.267 | [13] -0.202 | [14] 0.058 | [15] 0.029 | [16] 0.162 | [17] -0.075 | [18] 0.146 | [19] -0.045 | [20] -0.149

SLC25A39 (UniProt Q9BZJ4)
inactive: [1] -0.069 | [2] -0.255 | [3] 0.073 | [4] -0.115 | [5] 0.123 | [6] -0.49 | [7] -0.344 | [8] 0.224 | [9] -0.044 | [10] -0.072 | [11] -0.029 | [12] -0.025 | [13] 0.14 | [14] -0.165 | [15] 0.044 | [16] 0.075 | [17] 0.269 | [18] -0.08 | [19] -0.079 | [20] -0.523

SUCLA2 (UniProt Q9P2R7)
Sequence of UniProt Q9P2R7 (Q9P2R7 whole entry, looked up): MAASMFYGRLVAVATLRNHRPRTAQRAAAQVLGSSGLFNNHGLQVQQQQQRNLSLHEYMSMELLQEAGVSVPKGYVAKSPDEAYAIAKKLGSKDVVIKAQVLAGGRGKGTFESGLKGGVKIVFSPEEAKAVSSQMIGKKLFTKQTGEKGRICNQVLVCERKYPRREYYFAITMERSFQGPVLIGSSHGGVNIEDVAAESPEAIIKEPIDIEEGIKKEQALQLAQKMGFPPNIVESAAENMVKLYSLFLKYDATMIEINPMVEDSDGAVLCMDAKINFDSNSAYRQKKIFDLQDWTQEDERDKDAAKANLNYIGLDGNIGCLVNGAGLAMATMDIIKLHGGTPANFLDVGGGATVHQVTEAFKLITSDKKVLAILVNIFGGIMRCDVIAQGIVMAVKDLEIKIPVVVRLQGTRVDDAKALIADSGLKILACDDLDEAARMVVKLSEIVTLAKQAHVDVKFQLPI
inactive: [1] -0.004 | [2] -0.096 | [3] 0.01 | [4] -0.074 | [5] 0.104 | [6] 0.093 | [7] 0.022 | [8] 0.018 | [9] -0.05 | [10] 0.109 | [11] 0.034 | [12] 0.001 | [13] 0.087 | [14] -0.011 | [15] 0.04 | [16] -0.058 | [17] -0.043 | [18] 0.012 | [19] 0.003 | [20] -0.064

TELO2 (UniProt Q9Y4R8)
inactive: [1] -0.026 | [2] 0.113 | [3] 0.098 | [4] -0.103 | [5] -0.16 | [6] -0.122 | [7] 0.004 | [8] -0.125 | [9] 0.007 | [10] -0.023 | [11] -0.022 | [12] -0.055 | [13] 0.013 | [14] 0.233 | [15] -0.055 | [16] -0.198 | [17] 0.013 | [18] 0.176 | [19] 0.094 | [20] -0.136

SYF2 (UniProt O95926)
Sequence of UniProt O95926 (O95926 whole entry, looked up): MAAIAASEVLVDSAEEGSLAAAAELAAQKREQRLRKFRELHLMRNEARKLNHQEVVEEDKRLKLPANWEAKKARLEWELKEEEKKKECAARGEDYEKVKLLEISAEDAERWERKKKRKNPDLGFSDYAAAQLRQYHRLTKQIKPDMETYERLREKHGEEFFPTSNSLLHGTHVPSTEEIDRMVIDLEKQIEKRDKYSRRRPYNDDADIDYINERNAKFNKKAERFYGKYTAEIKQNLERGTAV
inactive: [1] -0.236 | [2] 0.069 | [3] -0.174 | [4] 0.058 | [5] -0.07 | [6] 0.191 | [7] -0.109 | [8] 0.02 | [9] -0.025 | [10] -0.092 | [11] -0.147 | [12] 0.206 | [13] -0.031 | [14] 0.157 | [15] -0.039 | [16] 0.11 | [17] -0.113 | [18] -0.078 | [19] 0.022 | [20] -0.079

SRSF7 (UniProt Q16629)
Sequence of UniProt Q16629 (Q16629 whole entry, looked up): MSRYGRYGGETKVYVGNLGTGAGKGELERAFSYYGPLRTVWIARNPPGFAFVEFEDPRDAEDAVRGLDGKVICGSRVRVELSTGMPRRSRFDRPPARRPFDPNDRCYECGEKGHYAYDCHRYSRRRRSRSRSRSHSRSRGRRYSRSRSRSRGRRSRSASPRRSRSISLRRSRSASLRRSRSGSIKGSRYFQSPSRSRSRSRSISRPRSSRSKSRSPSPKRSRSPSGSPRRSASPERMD
inactive: [1] -0.089 | [2] 0.422 | [3] -0.015 | [4] 0.327 | [5] -0.114 | [6] -0.047 | [7] 0.084 | [8] 0.013 | [9] 0.1 | [10] -0.003 | [11] -0.096 | [12] 0.008 | [13] -0.311 | [14] 0.045 | [15] -0.093 | [16] 0.319 | [17] -0.005 | [18] -0.025 | [19] 0.073 | [20] -0.089

SP100 isoform 4 (UniProt P23497)
Sequence of UniProt P23497 (P23497 whole entry, looked up): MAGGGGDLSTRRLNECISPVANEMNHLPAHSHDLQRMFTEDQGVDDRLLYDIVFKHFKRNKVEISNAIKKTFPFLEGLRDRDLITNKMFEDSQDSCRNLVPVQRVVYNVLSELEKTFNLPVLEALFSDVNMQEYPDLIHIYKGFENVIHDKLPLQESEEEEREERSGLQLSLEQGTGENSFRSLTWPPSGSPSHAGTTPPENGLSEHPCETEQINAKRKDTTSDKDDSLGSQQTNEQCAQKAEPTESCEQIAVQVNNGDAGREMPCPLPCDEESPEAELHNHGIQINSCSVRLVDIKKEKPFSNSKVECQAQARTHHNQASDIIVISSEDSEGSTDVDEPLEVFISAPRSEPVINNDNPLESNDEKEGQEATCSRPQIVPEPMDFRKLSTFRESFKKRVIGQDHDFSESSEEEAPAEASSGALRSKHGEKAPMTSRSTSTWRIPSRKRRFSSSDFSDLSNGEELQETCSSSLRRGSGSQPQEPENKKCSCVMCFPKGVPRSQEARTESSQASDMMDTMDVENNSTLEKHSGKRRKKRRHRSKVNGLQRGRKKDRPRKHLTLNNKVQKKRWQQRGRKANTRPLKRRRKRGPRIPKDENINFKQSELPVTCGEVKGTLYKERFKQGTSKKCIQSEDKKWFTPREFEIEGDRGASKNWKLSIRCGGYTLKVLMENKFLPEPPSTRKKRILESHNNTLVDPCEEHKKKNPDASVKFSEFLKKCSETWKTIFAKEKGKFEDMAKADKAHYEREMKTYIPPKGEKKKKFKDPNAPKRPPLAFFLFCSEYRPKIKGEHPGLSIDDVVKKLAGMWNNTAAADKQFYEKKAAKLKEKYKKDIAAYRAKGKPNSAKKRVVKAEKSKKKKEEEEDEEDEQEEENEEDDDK
active: [6] -0.242
inactive: [1] 0.05 | [2] 0 | [3] 0.013 | [4] -0.022 | [5] -0.026 | [7] 0.024 | [8] 0.036 | [9] 0.188 | [10] 0.013 | [11] -0.002 | [12] 0.062 | [13] 0.071 | [14] -0.1 | [15] 0.074 | [16] -0.008 | [17] 0.033 | [18] -0.016 | [19] -0.046 | [20] 0.062

SRRM2 (UniProt Q9UQ35)
inactive: [1] 0.018 | [2] 0.097 | [3] 0.05 | [4] 0.166 | [5] -0.121 | [6] -0.293 | [7] 0.018 | [8] 0.028 | [9] 0.01 | [10] 0.117 | [11] -0.048 | [12] -0.246 | [13] 0.021 | [14] -0.255 | [15] -0.044 | [16] -0.13 | [17] 0.013 | [18] 0.012 | [19] 0.044 | [20] -0.131

SLC25A38 (UniProt Q96DW6)
Sequence of UniProt Q96DW6 (Q96DW6 whole entry, looked up): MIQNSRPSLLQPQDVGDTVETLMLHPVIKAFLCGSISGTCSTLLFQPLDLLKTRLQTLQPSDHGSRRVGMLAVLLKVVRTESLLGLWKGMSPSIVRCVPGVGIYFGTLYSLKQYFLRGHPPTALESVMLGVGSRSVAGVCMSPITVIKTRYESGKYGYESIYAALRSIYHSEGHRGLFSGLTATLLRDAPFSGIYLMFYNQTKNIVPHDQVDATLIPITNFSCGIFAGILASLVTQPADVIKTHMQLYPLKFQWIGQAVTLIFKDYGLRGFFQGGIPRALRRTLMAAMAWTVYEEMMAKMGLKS
active: [8] 0.447
inactive: [1] -0.013 | [2] -0.01 | [3] -0.029 | [4] -0.069 | [5] -0.049 | [6] 0.039 | [7] 0.013 | [9] -0.02 | [10] 0.04 | [11] 0.146 | [12] 0.105 | [13] 0.045 | [14] 0.002 | [15] 0.088 | [16] -0.035 | [17] -0.003 | [18] -0.058 | [19] 0.001 | [20] 0

TANK (UniProt Q92844)
inactive: [1] 0.017 | [2] 0.03 | [3] -0.024 | [4] 0.02 | [5] -0.028 | [6] 0.097 | [7] -0.032 | [8] 0.048 | [9] -0.015 | [10] 0.027 | [11] -0.032 | [12] 0.287 | [13] -0.021 | [14] 0.069 | [15] 0.038 | [16] 0.135 | [17] 0.112 | [18] 0.091 | [19] -0.015 | [20] -0.064

TAX1BP1 (UniProt Q86VP1)
Sequence of UniProt Q86VP1 (Q86VP1 whole entry, looked up): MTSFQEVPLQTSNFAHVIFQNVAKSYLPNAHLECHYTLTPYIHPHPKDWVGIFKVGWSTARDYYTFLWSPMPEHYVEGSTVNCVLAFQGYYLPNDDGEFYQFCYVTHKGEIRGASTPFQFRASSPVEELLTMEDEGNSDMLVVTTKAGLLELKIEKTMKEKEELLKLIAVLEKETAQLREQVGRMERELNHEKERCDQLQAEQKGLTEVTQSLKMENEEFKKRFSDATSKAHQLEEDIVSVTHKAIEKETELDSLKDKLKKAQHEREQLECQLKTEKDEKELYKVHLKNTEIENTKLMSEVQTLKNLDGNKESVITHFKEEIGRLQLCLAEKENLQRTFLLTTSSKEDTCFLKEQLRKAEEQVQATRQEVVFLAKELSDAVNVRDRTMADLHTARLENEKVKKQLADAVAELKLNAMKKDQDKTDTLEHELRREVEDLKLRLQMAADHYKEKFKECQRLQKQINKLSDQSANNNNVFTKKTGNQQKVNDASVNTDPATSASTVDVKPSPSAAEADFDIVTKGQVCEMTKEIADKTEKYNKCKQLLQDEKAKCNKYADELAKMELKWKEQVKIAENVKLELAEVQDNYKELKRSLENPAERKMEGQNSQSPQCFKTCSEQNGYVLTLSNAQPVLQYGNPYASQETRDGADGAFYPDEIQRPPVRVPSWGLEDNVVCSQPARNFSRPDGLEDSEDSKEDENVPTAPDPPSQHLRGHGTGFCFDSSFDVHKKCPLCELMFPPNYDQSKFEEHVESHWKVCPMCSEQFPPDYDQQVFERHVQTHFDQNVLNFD
inactive: [1] -0.03 | [2] -0.043 | [3] -0.009 | [4] 0.069 | [5] 0.007 | [6] -0.052 | [7] 0.001 | [8] 0.033 | [9] -0.012 | [10] 0.044 | [11] -0.001 | [12] -0.009 | [13] -0.058 | [14] 0.042 | [15] 0.168 | [16] 0.156 | [17] 0.152 | [18] 0.069 | [19] 0.062 | [20] -0.067

SUOX (UniProt P51687)
inactive: [1] -0.321 | [2] -0.014 | [3] 0.02 | [4] 0.013 | [5] -0.014 | [6] 0.088 | [7] 0.007 | [8] 0.022 | [9] -0.088 | [10] 0.158 | [11] 0.016 | [12] 0.076 | [13] 0.098 | [14] 0.001 | [15] -0.026 | [16] 0.063 | [17] 0.003 | [18] -0.075 | [19] -0.338 | [20] -0.034

TLK2 isoform 2 (UniProt Q86UE8)
Sequence of UniProt Q86UE8 (Q86UE8 whole entry, looked up): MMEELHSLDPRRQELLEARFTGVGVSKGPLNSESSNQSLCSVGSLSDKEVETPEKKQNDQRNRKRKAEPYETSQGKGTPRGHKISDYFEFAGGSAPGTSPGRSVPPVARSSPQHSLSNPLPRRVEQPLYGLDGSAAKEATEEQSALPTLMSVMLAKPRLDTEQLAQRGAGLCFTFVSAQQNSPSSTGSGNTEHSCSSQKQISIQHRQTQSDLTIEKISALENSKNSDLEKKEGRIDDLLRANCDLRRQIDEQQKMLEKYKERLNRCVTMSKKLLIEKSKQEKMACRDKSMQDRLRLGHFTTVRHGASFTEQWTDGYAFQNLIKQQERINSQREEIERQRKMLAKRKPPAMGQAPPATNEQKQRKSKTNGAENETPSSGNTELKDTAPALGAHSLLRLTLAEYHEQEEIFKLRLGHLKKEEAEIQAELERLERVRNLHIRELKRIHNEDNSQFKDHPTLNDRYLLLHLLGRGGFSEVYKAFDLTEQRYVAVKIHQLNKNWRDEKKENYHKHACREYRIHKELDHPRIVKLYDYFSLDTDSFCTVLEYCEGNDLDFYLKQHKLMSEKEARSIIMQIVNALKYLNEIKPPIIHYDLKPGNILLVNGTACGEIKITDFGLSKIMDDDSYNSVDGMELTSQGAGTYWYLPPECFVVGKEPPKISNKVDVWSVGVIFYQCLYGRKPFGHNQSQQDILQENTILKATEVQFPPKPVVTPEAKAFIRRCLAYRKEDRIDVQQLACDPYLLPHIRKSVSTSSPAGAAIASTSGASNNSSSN
inactive: [1] -0.019 | [2] 0.038 | [3] 0.032 | [4] 0.087 | [5] 0.115 | [6] -0.036 | [7] 0.007 | [8] 0.06 | [9] 0.041 | [10] -0.071 | [11] -0.063 | [12] -0.031 | [13] 0.139 | [14] -0.095 | [15] -0.007 | [16] 0.165 | [17] -0.047 | [18] -0.07 | [19] -0.042 | [20] 0.019

SPPL2B (UniProt Q8TCT7)
Sequence of UniProt Q8TCT7 (Q8TCT7 whole entry, looked up): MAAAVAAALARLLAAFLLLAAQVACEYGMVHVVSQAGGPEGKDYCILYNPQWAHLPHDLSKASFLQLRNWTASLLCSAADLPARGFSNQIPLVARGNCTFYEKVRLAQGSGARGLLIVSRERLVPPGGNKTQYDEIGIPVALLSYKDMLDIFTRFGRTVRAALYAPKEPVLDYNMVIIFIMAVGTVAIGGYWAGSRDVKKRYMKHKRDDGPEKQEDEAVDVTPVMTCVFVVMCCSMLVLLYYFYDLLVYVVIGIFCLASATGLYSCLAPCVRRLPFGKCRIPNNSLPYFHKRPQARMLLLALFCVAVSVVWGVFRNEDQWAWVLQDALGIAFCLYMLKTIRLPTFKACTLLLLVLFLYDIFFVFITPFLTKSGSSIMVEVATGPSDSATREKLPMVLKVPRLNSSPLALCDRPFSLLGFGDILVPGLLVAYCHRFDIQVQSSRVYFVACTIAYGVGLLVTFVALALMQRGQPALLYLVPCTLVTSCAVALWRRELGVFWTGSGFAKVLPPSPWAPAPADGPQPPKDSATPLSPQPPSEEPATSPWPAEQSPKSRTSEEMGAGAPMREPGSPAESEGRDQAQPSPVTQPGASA
inactive: [1] 0.025 | [2] -0.223 | [3] -0.016 | [4] -0.01 | [5] -0.113 | [6] -0.05 | [7] -0.061 | [8] 0.084 | [9] -0.002 | [11] 0.049 | [12] -0.011 | [13] -0.072 | [14] 0.006 | [15] 0.031 | [16] -0.004 | [17] -0.032 | [18] -0.022 | [19] 0.01 | [20] -0.026
active: [10] 0.292

TBK1 (UniProt Q9UHD2)
Sequence of UniProt Q9UHD2 (Q9UHD2 whole entry, looked up): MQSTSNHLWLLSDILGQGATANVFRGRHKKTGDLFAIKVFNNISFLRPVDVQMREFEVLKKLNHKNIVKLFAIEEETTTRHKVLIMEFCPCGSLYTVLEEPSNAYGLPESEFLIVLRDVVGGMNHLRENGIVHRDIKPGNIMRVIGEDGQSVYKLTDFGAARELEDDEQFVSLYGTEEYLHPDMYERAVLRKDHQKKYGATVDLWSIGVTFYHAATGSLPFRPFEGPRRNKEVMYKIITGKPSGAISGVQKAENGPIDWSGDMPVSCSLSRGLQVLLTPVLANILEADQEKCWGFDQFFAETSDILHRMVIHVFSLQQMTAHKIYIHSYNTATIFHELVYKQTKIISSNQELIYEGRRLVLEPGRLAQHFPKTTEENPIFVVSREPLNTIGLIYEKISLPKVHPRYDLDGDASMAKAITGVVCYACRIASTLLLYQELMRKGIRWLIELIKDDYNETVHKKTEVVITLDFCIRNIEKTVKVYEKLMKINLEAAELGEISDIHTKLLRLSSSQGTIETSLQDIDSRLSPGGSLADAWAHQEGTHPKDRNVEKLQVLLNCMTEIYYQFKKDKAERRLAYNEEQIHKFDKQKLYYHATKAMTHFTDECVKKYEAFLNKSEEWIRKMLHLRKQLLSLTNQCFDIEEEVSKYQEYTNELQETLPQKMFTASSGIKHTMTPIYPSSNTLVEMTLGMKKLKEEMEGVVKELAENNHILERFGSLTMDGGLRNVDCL
active: [12] 0.489
inactive: [1] -0.06 | [2] 0.05 | [3] -0.037 | [4] 0.046 | [5] 0.064 | [6] 0.087 | [7] -0.098 | [8] 0.08 | [9] -0.018 | [10] 0.009 | [11] -0.027 | [13] -0.021 | [14] 0.043 | [15] 0.082 | [16] 0.237 | [17] 0.129 | [18] 0.175 | [19] 0.013 | [20] -0.18
